Bioassay records (PubChem)
FBW7 activator – activators of human E3 ligase FBW7; AID 1259310; normalized activity (activation), % at 26.1 µM; Q969H0; 0.13% of 650,000 active; AlphaScreen FBW7–phospho-cyclin E peptide binding, activator screen; in the data active = normalized activity above about 1.9%;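 note: purified mutant Fbw7 with reduced substrate affinity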
Target sequence (Q969H0 whole entry, looked up): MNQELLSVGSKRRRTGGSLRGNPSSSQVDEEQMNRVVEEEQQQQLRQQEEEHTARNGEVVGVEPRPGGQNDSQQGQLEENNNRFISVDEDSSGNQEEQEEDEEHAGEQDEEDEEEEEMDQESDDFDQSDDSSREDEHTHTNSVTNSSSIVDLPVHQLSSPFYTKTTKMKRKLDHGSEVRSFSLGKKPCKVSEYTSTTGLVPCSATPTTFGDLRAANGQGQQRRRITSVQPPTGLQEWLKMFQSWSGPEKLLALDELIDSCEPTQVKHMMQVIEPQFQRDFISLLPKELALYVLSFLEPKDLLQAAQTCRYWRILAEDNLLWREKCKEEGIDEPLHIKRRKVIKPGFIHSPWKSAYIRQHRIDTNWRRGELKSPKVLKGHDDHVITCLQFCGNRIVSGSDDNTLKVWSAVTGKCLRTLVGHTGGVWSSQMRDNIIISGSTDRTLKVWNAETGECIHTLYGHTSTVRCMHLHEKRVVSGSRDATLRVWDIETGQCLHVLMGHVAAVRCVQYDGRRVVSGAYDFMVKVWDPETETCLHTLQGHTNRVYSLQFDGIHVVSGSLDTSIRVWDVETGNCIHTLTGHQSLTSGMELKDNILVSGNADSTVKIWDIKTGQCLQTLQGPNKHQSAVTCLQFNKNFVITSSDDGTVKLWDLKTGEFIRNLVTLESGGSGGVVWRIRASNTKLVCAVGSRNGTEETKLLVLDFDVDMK
MITF inh – blocks human microphthalmia-associated transcription factor; inhibition, % at 2.6 µM; AID 1259374; AlphaScreen MITF homodimerization, bead proximity signal; O75030; 0.91% of 650,000 active; in the data active = inhibition above about 50%;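 note: 0% = vehicle wells with protein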
TEAD-YAP block – TEAD-YAP interaction inhibition | inhibition, % at 9.12 µM | AID 1259422 | 1.4% of 640,000 active | HEK-TIYL cells, TEAD-Gal4/YAP UAS-luciferase luminescence; in the data active = inhibition above about 32%;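 note: 0% = median of test compound wells and 100% = reference inhibitor wells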
GPR151 activ – activators of human GPR151. activation, % at 11.2 µM. PathHunter beta-arrestin GPR151 cells, luminescence. Q8TDV0. 1% of 650,000 active. AID 1508602; in the data active = activation above about 4.9%;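 note: 0% = median of compound wells and 100% = cells with positive control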
GPR151 confirm – confirmation of human GPR151 activators; shares compounds with GPR151 activ; GPR151 PathHunter beta-arrestin cells, luminescence, 90 min; % of EA-reagent control over plate median; activation, % at 11.2 µM; 6,700 tested, under 10 active;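 active = mean percent activation across replicates above the confirmation screen cutoff of 4.91%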
GPR119 ag – GPR119 activation, counter-screen for GPR151 activators; activation, % at 11.2 µM; AID 1508611; GPR119 PathHunter beta-arrestin cells, luminescence, 90 min; 0 = compound-well median, 100 = enzyme-acceptor control; shares compounds with GPR151 activ; 0.3% of 6,700 active;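 active = mean percent activation in the counterscreen above 29.09%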;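 note: counterscreen on off-target GPR119 to flag nonselective hits from the GPR151 activator screen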
* marks the source's active call; other numbers are inactive results; · = no result shown; ! = not confirmed by another sample. Shown are actives, neighbours in structure and some others; about 3.5% of the full set was active somewhere.

SMILES	FBW7 activator	MITF inh	TEAD-YAP block	GPR151 activ	GPR151 confirm	GPR119 ag
CCOC(=O)c1ccc(Nc2ncnc3c2cnn3Cc2ccccc2)cc1	0	25	2	6.2*	-1	-14
CCCc1cc(C(=O)Nc2sc(C)c(CC)c2C(N)=O)cs1	1	23	-28	9.1*	0	5
CCN1C(=O)c2ccc(C(=O)Nc3cc(C(=O)O)cc(C(=O)O)c3)cc2C1=O	0	1	4	2	·	·
COc1cc(Nc2nc(NCCO)c3ncn(-c4ccsc4)c3n2)cc(OC)c1OC	0	0	37*	5.6*	0	12
COc1ccc(OC(C)C(=O)Nc2cc(C)ccc2C)cc1 (centres undefined)	0	-3	9	5.0*	2	1
Cc1ccc(C(=O)COC(=O)c2ccc(N3C(=O)c4ccccc4C3=O)cc2)cc1	0	3	-34	1	·	·
Cc1ccc2occ(/C=N/NC(=O)CCC(=O)Nc3ccc(C(=O)O)cc3)c(=O)c2c1	0	-6	6	0	·	·
COc1ccc2ccccc2c1/C=C1/C(=O)NC(=O)N(Cc2ccc(F)cc2)C1=O	-1	-7	3	2	·	·
Cc1ccc(C(=O)COC(=O)C(C)N2C(=O)C3C4CCC(C4)C3C2=O)cc1 (centres undefined)	0	36	-16	5.4*	-1	-13
CCOC(=O)c1c(N2C(=O)C3C4C=CC(C4)C3C2=O)sc2c1CCC(C)C2 (centres undefined)	0	-2	12	7.3*	0	-3
Cc1ccc(C(=O)N/N=C/c2ccccc2O)cc1	0	3	-22	2	·	·
COCC(=O)n1nc(-c2ccccc2)nc1NCc1ccccc1Cl	0	-5	-12	1	·	·
O=C(CCC(=O)N/N=C\c1ccccn1)N/N=C\c1ccccn1	0	21	10	1	·	·
O=C(COC(=O)c1cc(=O)c2ccccc2o1)NCc1ccccc1	0	3	0	-1	·	·
COc1ccccc1N1CCN(C2CCCN(Cc3cccn3-c3cccnc3)C2)CC1 (centres undefined)	0	4	4	7.5*	0	4
COC(=O)C(C)N1C(=O)S/C(=C/c2cc(Cl)cc(OC)c2O)C1=O (centres undefined)	0	-9	-4	-1	·	·
O=S(=O)(/N=C(\Nc1nccs1)c1ccccc1)c1cccs1	0	25	-7	-3	·	·
CCOC(=O)C1=C(C)NC(=O)NC1c1ccc([N+](=O)[O-])cc1 (centres undefined)	1	1	1	1	·	·
O=c1c2ccccc2cnn1-c1ccc(Cl)c(Cl)c1	0	11	-27	1	·	·
O=C(CCCC(=O)N/N=C/c1cccc([N+](=O)[O-])c1)N/N=C/c1cccc([N+](=O)[O-])c1	0	-8	6	14*	1	2
COc1cc2c(cc1/C=C1/NC(=O)N(c3cccc(Cl)c3)C1=O)OCO2	0	1	11	8.5*	0	7
CC(=O)C(Sc1nnc(Nc2ccc(C(C)C)cc2)s1)C(C)=O	0	9	-33	6.0*	0	-4
O=C(NNC(=O)c1nccnc1C(=O)O)c1cccc(S(=O)(=O)N2CCCCC2)c1	0	10	-2	1	·	·
CSc1ccc(/C=N\NC(=O)CNc2ccc(C)cc2)cc1	0	6	-3	5.8*	0	-12
CCOc1ccc(C(=O)OCC(=O)c2cc(C)n(CC3CCCO3)c2C)cc1OCC (centres undefined)	0	4	7	0	·	·
SMILES	FBW7 activator	MITF inh	TEAD-YAP block	GPR151 activ	GPR151 confirm	GPR119 ag
CN(Cc1ccccc1)c1ccnc2c(-c3ccc(O)cc3)cnn12	0	-7	73*	5.0*	0	0
O=c1c2ccccc2nc(SCc2c(F)cccc2Cl)n1C1CC1	0	-12	-6	5.1*	0	8
O=C1CC(N2CCCC2)C(=O)N1c1ccc(Cl)cc1 (centres undefined)	0	-2	1	0	·	·
C=CCNC(=O)/C(=C/c1ccccc1F)NC(=O)c1ccc([N+](=O)[O-])cc1	1	3	2	1	·	·
CCc1ccccc1-n1c(SCC(=O)NC)nnc1-c1cccnc1	0	15	1	7.6*	0	3
Cn1ccnc1CN1CCC(Oc2ccc(C(=O)NCc3ccncc3)cc2)CC1	0	-8	6	5.2*	0	1
COc1ccccc1OCC(=O)NCc1ccc(C)cc1	1	-3	-12	5.4*	0	4
Cc1cc(C(=O)Nc2ccc(Br)c(C)n2)ccc1[N+](=O)[O-]	0	16	-69	5.0*	-1	-2
c1csc(-c2[nH]ncc2CNC2CCCCC2)c1	0	-3	3	5.1*	-1	-16
CC(=O)c1ccc(N2CCN(C(=O)Nc3cccc(F)c3)CC2)cc1	0	-12	-10	11*	0	-3
COC(=O)c1ccc([C@@H]2Nc3ccc(C(C)=O)cc3[C@@H]3C=CC[C@@H]32)cc1	0	11	-29	-1	·	·
COCCNC(=O)CCC1CCN(C(=O)CCOc2ccccc2)CC1	0	-13	-4	-1	·	·
COc1ccc([N+](=O)[O-])cc1NS(=O)(=O)c1ccccc1[N+](=O)[O-]	0	0	-6	0	·	·
Cc1ccc2nc(Nc3ccc(C(=O)Nc4ccc(Br)cc4C(=O)c4ccccc4)cc3)nc(-c3ccccc3)c2c1	0	5	-1	1	·	·
COc1ccc(CCNc2nc(-c3cccc(N)c3)nc3c2ncn3C2CCCCC2)cc1	0	6	17	2	·	·
COc1ccc(Cc2nn3c(-c4ccc(C)cc4)nnc3s2)cc1	0	12	8	6.4*	0	0
Cn1nc([N+](=O)[O-])c2c(-c3nc4ccccc4n3C)c(N)n(CCc3ccccc3)c2c1=O	0	1	7	6.0*	-1	-11
Cc1ccccc1NC(=S)NCc1cccnc1	0	5	10	8.3*	1	2
COc1ccccc1NC(=O)CSc1nnc(COc2ccc(C)cc2)n1C	0	9	5	5.3*	-1	-6
CCOc1ccc(CN(C(=O)c2cccs2)C2CCS(=O)(=O)C2)cc1 (centres undefined)	0	5	-9	6.8*	0	9
Cc1ccc(-c2cnn3c(N4CCN(C)CC4)ccnc23)cc1	0	-12	-52	0	·	·
Cc1ccc(C)c(OC2=NS(=O)(=O)c3cc([N+](=O)[O-])ccc32)c1	0	-3	0	3	·	·
COC(=O)C1CCCCN1Cc1ccc2c(c1)CN(Cc1cnn(C)c1C)CCO2 (centres undefined)	0	0	3	5.9*	1	0
c1cncc(C(c2nnnn2C2CCCCC2)N2CCN3CCCC3C2)c1 (centres undefined)	0	5	-18	-1	·	·
